Experimental data reported in PubChem BioAssay AID1159580 (chemical genetic matrix, 2015).
In all, about 5,500 compounds went through this assay and about 2,000 (36%) were called active. About 18% were inconclusive and are not listed. Rule as the data show it: active = normalized growth mostly below about 0.91 (no sharp cut-off); inconclusive = no clear call, values can overlap the other calls; inactive = mostly above about 0.92. The list shows a part of the results.

Test: chemical genetic growth profiling, strain panel (AID 1159580);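 also: tested at 20 µM; growth read once vehicle control cultures reached saturation at 30 °C; 1 = growth at the plate median or of vehicle wells; lower values mean less growth of the strain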
Conditions: growth OD

Measured: normalized growth

COc1cc([C@@H]2c3cc4c(cc3[C@H](O)[C@H]3COC(=O)[C@H]23)OCO4)cc(OC)c1OC
inactive: S. cerevisiae deletion strains, locus YJR075W, strain HOC1, active compounds read low 1.03 | S. cerevisiae deletion strains, locus YKL009W, strain mrt4, active compounds read low 1.04 | S. cerevisiae deletion strains, locus YKL068W, active compounds read low 1.01 | S. cerevisiae deletion strains, locus YKL085W, strain MDH1 (second series), active compounds read low 1.01 | S. cerevisiae deletion strains, locus YKL085W, strain MDH1, active compounds read low 1.01 | S. cerevisiae deletion strains, locus YKL160W, strain elf1, active compounds read low 1 | S. cerevisiae deletion strains, locus YKL190W, strain CNB1, active compounds read low 1.01 | S. cerevisiae deletion strains, locus YKR001C, strain vps1, active compounds read low 1.01 | S. cerevisiae deletion strains, locus YKR026C, strain gcn3, active compounds read low 1.01 | S. cerevisiae deletion strains, locus YKR091W, strain srl3, active compounds read low 1.01 | S. cerevisiae deletion strains, locus YLL001W, strain dnm1, active compounds read low 0.984 | S. cerevisiae deletion strains, locus YLL026W, active compounds read low 1 | S. cerevisiae deletion strains, locus YLL041C, strain sdh2, active compounds read low 1.01 | S. cerevisiae deletion strains, locus YLR027C, strain aat2, active compounds read low 1.01 | S. cerevisiae deletion strains, locus YLR039C, strain RIC1, active compounds read low 1.02 | S. cerevisiae deletion strains, locus YLR058C, strain SHM2, active compounds read low 1.01 | S. cerevisiae deletion strains, locus YLR102C, strain apc9, active compounds read low 1.01 | S. cerevisiae deletion strains, locus YLR113W, strain HOG1, active compounds read low 0.924 | S. cerevisiae deletion strains, locus YLR221C, strain rsa3, active compounds read low 1.02 | S. cerevisiae deletion strains, locus YLR258W, strain gsy2, active compounds read low 1.02 | S. cerevisiae deletion strains, locus YLR262C, strain YPT6 (second series), active compounds read low 1.01 | S. cerevisiae deletion strains, locus YLR262C, strain YPT6, active compounds read low 1.05 | S. cerevisiae deletion strains, locus YLR268W, strain sec22, active compounds read low 1.06 | S. cerevisiae deletion strains, locus YLR320W, strain mms22, active compounds read low 1.05 | S. cerevisiae deletion strains, locus YLR330W, strain CHS5, active compounds read low 1.01 | S. cerevisiae deletion strains, locus YLR342W, strain FKS1 (second series), active compounds read low 1.02 | S. cerevisiae deletion strains, locus YLR342W, strain FKS1, active compounds read low 1.02 | S. cerevisiae deletion strains, locus YLR357W, strain rsc2, active compounds read low 1.05 | S. cerevisiae deletion strains, locus YLR370C, strain arc18, active compounds read low 1.02 | S. cerevisiae deletion strains, locus YLR371W, strain rom2, active compounds read low 1.02 | S. cerevisiae deletion strains, locus YLR384C, strain iki3, active compounds read low 0.998 | S. cerevisiae deletion strains, locus YLR418C, strain cdc73, active compounds read low 1.02 | S. cerevisiae deletion strains, locus YML016C, strain PPZ1, active compounds read low 1.01 | S. cerevisiae deletion strains, locus YML032C, strain rad52, active compounds read low 1.05 | S. cerevisiae deletion strains, locus YML120C, strain ndi1, active compounds read low 1.02 | S. cerevisiae deletion strains, locus YML124C, strain tub3, active compounds read low 1 | S. cerevisiae deletion strains, locus YMR058W, strain fet3, active compounds read low 1.02 | S. cerevisiae deletion strains, locus YMR078C, strain ctf18, active compounds read low 1.02 | S. cerevisiae deletion strains, locus YMR125W, strain sto1, active compounds read low 1.01 | S. cerevisiae deletion strains, locus YMR129W, active compounds read low 1.01 | S. cerevisiae deletion strains, locus YMR205C, strain PFK2, active compounds read low 1.03 | S. cerevisiae deletion strains, locus YMR223W, strain ubp8, active compounds read low 0.985 | S. cerevisiae deletion strains, locus YMR231W, strain pep5, active compounds read low 1.01 | S. cerevisiae deletion strains, locus YMR263W, strain SAP30, active compounds read low 1.02 | S. cerevisiae deletion strains, locus YMR307W, strain GAS1, active compounds read low 0.994 | S. cerevisiae deletion strains, locus YNL067W, strain RPL9B, active compounds read low 1.03 | S. cerevisiae deletion strains, locus YNL071W, strain lat1, active compounds read low 1.01 | S. cerevisiae deletion strains, locus YNL128W, strain TEP1, active compounds read low 1.02 | S. cerevisiae deletion strains, locus YNL153C, strain GIM3, active compounds read low 1.03 | S. cerevisiae deletion strains, locus YNL183C, strain NPR1, active compounds read low 0.926 | S. cerevisiae deletion strains, locus YNL209W, strain ssb2, active compounds read low 1.02 | S. cerevisiae deletion strains, locus YNL233W, strain BNI4, active compounds read low 1.03 | S. cerevisiae deletion strains, locus YNL248C, strain rpa49, active compounds read low 1.01 | S. cerevisiae deletion strains, locus YNL250W, strain rad50, active compounds read low 1.01 | S. cerevisiae deletion strains, locus YNL271C, strain bni1, active compounds read low 1.01 | S. cerevisiae deletion strains, locus YNL298W, strain CLA4, active compounds read low 1.01 | S. cerevisiae deletion strains, locus YNL307C, strain MCK1, active compounds read low 1 | S. cerevisiae deletion strains, locus YNL322C, strain KRE1 (second series), active compounds read low 1.01 | S. cerevisiae deletion strains, locus YNL322C, strain KRE1, active compounds read low 1.01 | S. cerevisiae deletion strains, locus YNR049C, strain mso1, active compounds read low 1 | S. cerevisiae deletion strains, locus YNR052C, strain pop2, active compounds read low 1.01 | S. cerevisiae deletion strains, locus YOL006C, strain TOP1, active compounds read low 1.07 | S. cerevisiae deletion strains, locus YOL012C, strain htz1 0.833 | S. cerevisiae deletion strains, locus YOL147C, strain pex11, active compounds read low 1 | S. cerevisiae deletion strains, locus YOR001W, strain rrp6, active compounds read low 1.01 | S. cerevisiae deletion strains, locus YOR061W, strain CKA2, active compounds read low 1.01 | S. cerevisiae deletion strains, locus YOR069W, strain VPS5, active compounds read low 1.01 | S. cerevisiae deletion strains, locus YOR070C, strain gyp1, active compounds read low 1.02 | S. cerevisiae deletion strains, locus YOR080W, strain dia2, active compounds read low 1.01 | S. cerevisiae deletion strains, locus YOR083W, strain WHI5, active compounds read low 1.01 | S. cerevisiae deletion strains, locus YOR106W, strain vam3, active compounds read low 1.02 | S. cerevisiae deletion strains, locus YOR136W, strain idh2, active compounds read low 1 | S. cerevisiae deletion strains, locus YOR144C, strain elg1, active compounds read low 1.01 | S. cerevisiae deletion strains, locus YOR184W, strain ser1, active compounds read low 1.02 | S. cerevisiae deletion strains, locus YOR231W, strain MKK1, active compounds read low 0.947 | S. cerevisiae deletion strains, locus YOR265W, strain rbl2, active compounds read low 1.01 | S. cerevisiae deletion strains, locus YOR270C, strain vph1, active compounds read low 0.996 | S. cerevisiae deletion strains, locus YOR290C, strain snf2, active compounds read low 0.98 | S. cerevisiae deletion strains, locus YOR316C, strain cot1, active compounds read low 1.01 | S. cerevisiae deletion strains, locus YPL051W, strain arl3, active compounds read low 1.01 | S. cerevisiae deletion strains, locus YPL055C, strain LGE1, active compounds read low 1.04 | S. cerevisiae deletion strains, locus YPL078C, strain atp4, active compounds read low 0.997 | S. cerevisiae deletion strains, locus YPL106C, strain sse1, active compounds read low 1.03 | S. cerevisiae deletion strains, locus YPL240C, strain hsp82, active compounds read low 1.02 | S. cerevisiae deletion strains, locus YPL241C, strain CIN2, active compounds read low 1.01 | S. cerevisiae deletion strains, locus YPL256C, strain CLN2, active compounds read low 0.942 | S. cerevisiae deletion strains, locus YPR119W, strain clb2, active compounds read low 1.01 | S. cerevisiae deletion strains, locus YPR141C, strain kar3, active compounds read low 1.01 | S. cerevisiae deletion strains, locus YPR163C, strain tif3, active compounds read low 1.02 | S. cerevisiae deletion strains, locus YPR167C, strain met16, active compounds read low 1.01 | S. cerevisiae deletion strains, strain wtn01, active compounds read low 1.03 | S. cerevisiae strains, strain wild type, active compounds read low 1.01
